Here are results for 62 compounds from PubChem BioAssay AID651718 (The Scripps Research Institute Molecular Screening Center, 2012).

Out of some 360,000 compounds screened, about 2,700 (0.75%) were called active. Shown is part of a subset that was picked to be rich in actives. Unmarked numbers belong to inactive results. Rule as the data show it: active = inhibition above about 4.5%; inactive = the rest.

The test relates to Methionine sulfoxide reductase A (Bos taurus). Put plainly: bovine MsrA enzyme inhibitors, primary screen, biochemical, absorbance, HTS (AID 651718).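 Also: 0% = vehicle wells with enzyme and 100% = reference inhibitor wells.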 As to conditions: purified bovine MsrA, absorbance read-out; at 15.5 µM; stronger effect = higher value.
As usually defined, the inhibition is the drop in the measured response relative to a control, in per cent. Regarding `CCOC(=O)Cn1c2c(n(-c3ccc(F)cc3)c1=O)C=C(c1ccccc1)[C@@H](C)C(C(=O)N(C)C1CCCCC1)=C2`, the inhibition was -0.4%.

Turning to `Cc1ccc(N2C(=O)CN=C2Nc2nc(C)cc(C)n2)cc1`, the inhibition was 6.56% (active).

For `CCCc1nc(SCC(=O)N2CCCC2)c2c(=O)n(C)c(=O)n(C)c2n1`, the inhibition is 5.22% (active).

For the compound `COc1cccc(C2/C(=C(/O)c3ccc(F)cc3)C(=O)C(=O)N2CCN(C)C)c1` (configuration not stated), the inhibition was 2.59%.

Regarding `Cc1sc2c(c1C)c(=O)n(-c1ccccc1)c1nncn21`, the inhibition is 0.74%.

Turning to `CNC(=S)N/N=C/c1ccc(N2CCOCC2)s1`, the inhibition was 3.27%.

As to `CC1=NNC(=O)C1CCC(=O)N/N=C\c1ccc(Cl)c(Cl)c1` (configuration not stated), the inhibition was 0.26%.

As for `Cc1ccc(N2CCN(C3=NC(=O)/C(=C\c4cccs4)S3)CC2)cc1`, the inhibition is 5.14% (active).

For `CC1(C)N=C(c2ccccn2)C(C)(C)N1O`, the inhibition was 0.21%.

On to `Nc1[nH]c(C(=O)c2ccccc2)c(-c2ccc(Cl)cc2Cl)c1C(=O)c1ccccc1`, for which the inhibition is -0.16%.

`O=c1[nH]c2ccc(S(=O)(=O)N3CCCC3)cc2[nH]1`: the inhibition was -0.78%.

`Cc1ccccc1C(=O)N[C@H](C(=O)N1CCC[C@H]1C(=O)NCc1ccccc1)C(C)C`: the inhibition was 0.08%.

As for `Nc1nnnn1/N=C/c1cccs1`, the inhibition was 0.3%.

Take `NC(=O)c1ccc(Nc2ccc3c(c2)CCC3)c([N+](=O)[O-])c1`: the inhibition is 13.9% (active).

As to `COC(=O)c1ccc(CN2C(=O)[C@]3(OCCC=C[C@H]3C)c3c(Br)cccc32)cc1`, the inhibition is 1.8%.

Regarding `O=C(O)c1ccccc1NC(=S)NC(NC(=O)c1ccccc1[N+](=O)[O-])C(Cl)(Cl)Cl` (configuration not stated), the inhibition was 0.38%.

Regarding `O=C(CNC(=O)C(c1ccccc1)c1ccccc1)N/N=C\c1ccc2c(c1)OCO2`, the inhibition is 1.12%.

As to `Cc1nc(NC(=O)C(C)(C)C)sc1[N+](=O)[O-]`, the inhibition was 0.16%.

Regarding `COC(=O)[C@]12C[C@H](CC(=O)NCc3ccc(C)o3)C(=O)N(CCC3=CCCCC3)C1=C[C@H](C(C)(C)C)O[C@@H]2C`, the inhibition is -0.16%.

Turning to `C/C(=N\OCC(=O)Nc1ccc(Br)cc1)c1cccs1`, the inhibition was 0%.

In the case of `Cc1cc(NCCc2c[nH]c3ccccc23)ccc1Oc1cccnc1`, the inhibition is -0.9%.

For `COc1cc(Cl)c(S(=O)(=O)n2cnc(C)c2)cc1Cl`, the inhibition was 0.89%.

As to `CCOc1ccc(/C=C(/C#N)c2nnc(N3CCOCC3)n2-c2ccccc2)cc1OC`, the inhibition was 6.28% (active).

With `CCc1nnc(NC(=O)c2ccco2)s1`, the inhibition is 2.11%.

With `Fc1ccccc1/C=N/Nc1cc(N2CCCCC2)ncn1`, the inhibition is 1.96%.

Take `C#CCN([C@@H](C)C(=O)OCC)S(=O)(=O)c1ccc(Br)cc1F`: the inhibition was -0.88%.

As for `CCOc1cc(-c2noc(CCC(=O)N3CCOCC3)n2)ccc1OC`, the inhibition is -1.14%.

As to `CC(C(=O)Nc1ccccc1-c1ccccc1)N1CCOCC1` (configuration not stated), the inhibition is 0.29%.

In the case of `CCCCOC(=O)CCCc1ccc([N+](=O)[O-])cc1[N+](=O)[O-]`, the inhibition is 4.36%.

Take `COc1cccc(/C(C)=N/Nc2ncc(Cl)cc2Cl)c1`: the inhibition was 5.21% (active).

Take `Cc1ccc(-c2noc(CC(c3ccccc3)c3ccccc3)n2)cc1`: the inhibition is 0.66%.

As for `COc1ccc(NC(=O)NNC(=O)COc2cc(C)c(Cl)c(C)c2)c(OC)c1`, the inhibition is -0.36%.

Consider `O=C(CNC(=O)c1cccnc1)N/N=C/c1cc(Br)c(O)c(Br)c1`, for which the inhibition is 8.83% (active).

With `CN(C)c1nc(N)nc(CSc2ccccn2)n1`, the inhibition was 0.24%.

With `CC[C@H](C)[C@H]1CNC(=O)C(=O)N1CC1CCN(CCc2ccc(OC)c(OC)c2)CC1`, the inhibition is -0.53%.

For the compound `Oc1oc(-c2ccccc2Br)nc1/C=N/c1ccccn1`, the inhibition is 2.4%.

Regarding `O=C(O)Cn1cnc2c(NCc3ccccc3)ncnc21`, the inhibition is 0.37%.

Turning to `CC(C)(C)NC(=O)CSc1nnc(NC(=O)CCc2ccccc2)s1`, the inhibition is 0.59%.

Consider `CCN(CC)CCCC(C)n1c2nc(=O)[nH]c(=O)c-2nc2cc(Cl)ccc21` (configuration not stated), for which the inhibition was 14.4% (active).

`CC1CC(c2ccccc2)n2nc(NC(=O)c3cccs3)nc2N1` (configuration not stated): the inhibition is -0.81%.

As for `O=C(N/N=C/c1ccc(O)c(O)c1)C1c2ccccc2Oc2ccccc21`, the inhibition is 0.85%.

With `COC(=O)C1=C(C)N(Cc2ccc(C(F)(F)F)cc2)C(=NCc2ccccc2)NC1c1ccccc1C(F)(F)F` (configuration not stated), the inhibition was 2.37%.

In the case of `C[C@H]1[C@H](c2ccccc2)Oc2cc(Br)ccc2S(=O)(=O)N1Cc1cccc(F)c1`, the inhibition is -0.62%.

As for `C=CCOc1ccc(C2/C(=C(\O)c3c(C)[nH]c(C(=O)OC)c3C)C(=O)C(=O)N2CCN(C)C)cc1` (configuration not stated), the inhibition was 1.79%.

In the case of `CCOc1cc(/C=N/NC(=O)c2cccc(S(=O)(=O)N3CCOCC3)c2)ccc1OCC(=O)N(C)C`, the inhibition is 4.25%.

For the compound `CN(Cc1ccccc1)C(=O)c1ccc(NC2=NC3CS(=O)(=O)CC3S2)cc1` (configuration not stated), the inhibition is 1.72%.

On to `CC(=O)c1ccc(N2CCN(C(=O)c3ccc4nc[nH]c4c3)CC2)cc1`, for which the inhibition is 4.75% (active).

`CC(=O)C1=C(C)N(Cc2ccc(Cl)cc2)C(=S)NC1c1ccc(F)cc1` (configuration not stated): the inhibition is 0.08%.

On to `COc1ccccc1CCn1cnc(-c2ccccc2)c1C(C)C`, for which the inhibition is 0%.

As for `CN1CCCc2nc(-c3ccccc3)ccc21`, the inhibition was -0.16%.

Turning to `CCN(CC)CCn1c(N)c(S(=O)(=O)c2ccccc2)c2nc3ccccc3nc21`, the inhibition is 0.85%.

Take `CCCCCCCCN1C(=O)[C@@H](CC(=O)N2CCN(C(=O)OCC)CC2)C[C@@]2(C(=O)OC)C1=C[C@H](C1CCCC1)O[C@@H]2C`: the inhibition was 0.48%.

On to `CCOC(=O)N1CCN(C(=O)CSc2nc(C)nc3c2c(=O)n(C)c(=O)n3C)CC1`, for which the inhibition is -1.46%.

As for `CN(c1ccccc1)S(=O)(=O)c1ccc2[nH]c(=O)[nH]c2c1`, the inhibition was 14.1% (active).

For `Cc1cc(C)c(S(=O)(=O)NCC(c2ccc3c(c2)OCO3)N2CCOCC2)c(C)c1` (configuration not stated), the inhibition is -0.85%.

`Cc1cc(C)cc(OCC(=O)NNC(=O)c2cc3ccccc3oc2=O)c1`: the inhibition was 0.25%.

Consider `COc1cc(Nc2nc3ccc(Cl)cc3n3cnnc23)cc(OC)c1OC`, for which the inhibition was -1.86%.

In the case of `COc1ccc(-c2ccc(OC(=O)NC3CCS(=O)(=O)C3)cc2)cc1` (configuration not stated), the inhibition was -0.4%.

For `CNC(=O)/C(=C\C=C\c1ccccc1)NC(=O)c1ccc([N+](=O)[O-])cc1`, the inhibition was 5.69% (active).

`CCOc1ccc2[nH]c(C(=O)N/N=C/c3cccc(OC)c3OC)cc2c1`: the inhibition was 5.19% (active).

In the case of `COc1ccccc1/C=C1\SC(=O)N(CCC(=O)N(C)C2CCS(=O)(=O)C2)C1=O` (configuration not stated), the inhibition is 1.66%.

For the compound `CCn1cnc2scc(-c3ccc(C)c(C)c3)c2c1=O`, the inhibition is 0.83%.
